Pf growth 48h – P. falciparum growth inhibition at 48 hours (one generation); Potency, µM (top dose mostly 28.7 µM), for the others: top-dose activity change, negative = inhibition, most hits filed as inhibitors; P. falciparum luciferase growth in erythrocytes, 48 h; AID 504832; hit rate 5.9% among 310,000; note: potency is the fitted concentration of half-maximal effect; % is set by controls: 0 for no effect and ±100 for the full control effect
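In quantitative HTS format, infected erythrocytes bearing luciferase-reporter parasites were treated for a single generation at 37 C. Luminescence after adding detection reagent served as the growth measure.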
HCV inhibitor – inhibitors of hepatitis C virus infection; Huh7.5.1 HCVcc-Cre infection, luciferase reporter, 44 h; Potency, µM (top dose mostly 41.8 µM), inactives show top-dose activity change, negative = inhibition, usual class: inhibitors; hit rate 3.4% among 340,000; AID 651820; note: potency is the fitted concentration of half-maximal effect; % is set by controls: 0 for no effect and ±100 for the full control effect
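Infectious HCVcc-Cre (~0.5 moi) was added to cells just after compound, with cells seeded 4 h earlier at 1,000 per well. Luciferase activity after 44 h culture reported infection; substrate was incubated 15 min at room temperature before reading.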
CHX counter – counter-screen for Shiga toxin inhibitors: cycloheximide protein synthesis inhibition | cell reporter, cycloheximide protein synthesis inhibition counterscreen | max response, % | hit rate 12% among 300,000 | AID 2314; in the data active = max response mostly above about 13%, no sharp cut-off; inactive = mostly below about 14%; note: read at 38.3 µM for the half of the compounds with a filed dose; 0% is about no effect
Shiga toxin inh – inhibitors of Shiga toxin in Vero cells; Vero cells, Shiga toxin protein synthesis inhibition reporter; hit rate 9.2% among 290,000; inhibition, % at 38.7 µM; in the data active = inhibition mostly above about 28%, no sharp cut-off; inactive = mostly below about 43%; note: 0% is about no effect
Pf growth 96h – inhibits malaria parasite growth, 96 h; Potency, µM (titrated, usually from 28.7 µM), without a hit: at the top dose activity change, negative = inhibition, actives largely listed as inhibitors; P. falciparum luciferase reporter growth, 96 h; hit rate 6.9% among 320,000; note: potency is the fitted concentration of half-maximal effect; % is set by controls: 0 for no effect and ±100 for the full control effect
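Delayed-death screen, second-generation endpoint: infected erythrocytes, 2% hematocrit, 0.05% parasitemia final; 96 hours at 37 C, 5% CO2; luciferase detection reagent; luminescence decrease equals reduced growth.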
HCMV inh – inhibitors of human cytomegalovirus; HFF cells, HCMV-luciferase reporter, 72 h; active compounds read low; activity change, negative = inhibition, % at 57.5 µM; hit rate 4.5% among 410,000; AID 1259415; in the data active = activity change below about -60%; inconclusive = no clear call, values can overlap the other calls; inactive = above about -39%; note: % is set by controls: 0 for no effect and ±100 for the full control effect
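HFF cells seeded 16 h at 37C, treated with compounds, infected with luciferase-reporter HCMV at MOI 1 PFU/cell; luciferase read at 72 h post infection, normalized to buffer-only and Salinomycin controls.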
* hit, by the source's call; i = inactive; ? = inconclusive; nt = no result shown; + = active, no number; [ ] = remark or other dose. A selection: hits, their analogues and other compounds. The true share with any hit is near 21%. Unless noted, calls come from the whole dose curve; as a rule, active = well fitted inhibition curve with a large enough effect; inconclusive = small, poorly fitted or top-dose-only effect, or another doubt; inactive = no such curve, though single readings can be large or run the other way.

SMILES	Pf growth 48h	HCV inhibitor	CHX counter	Shiga toxin inh	Pf growth 96h	HCMV inh
Cc1cc(C)cc(N(CCC(=O)Nc2nnc(C3CC3)s2)S(=O)(=O)c2ccc(Cl)cc2)c1	-1%	?	-3	14	2%	-61*
Oc1ccc(Br)cc1C=Nc1cccn2cc(-c3ccccc3)nc12	279%	2%	35*	81*	?	57
Cc1cc(F)ccc1NC(=O)C1CCCN(S(=O)(=O)c2ccc3c(c2)CCCC(=O)N3)C1 (stereo not given)	nt	nt	nt	nt	nt	-1
CCOc1ccc2c(c1)sc(=NC(=O)C1CC1)n2C	?	-21%	39*	62*	?	77
CS(=O)(=O)N1CCc2cc(-c3csc(NC(=O)Cc4cccs4)n3)ccc21	-23%	1.4µM*	9	16	97%	-94*
CCC/C=N/NC(=O)c1ccc(F)cc1	?	24%	24*	75*	-20%	?
C=CCOc1c(Br)cc(CNc2ccc(NC(=O)C(C)C)c(OC)c2)cc1OCC	9.3µM*	-6%	34*	10	?	38
CNC1(C)C2CCC(C2)C1(C)C (stereo not given)	-12%	nt	nt	nt	6µM*	nt
Clc1cccc(N/N=C(\Cc2nc3ccccc3[nH]2)c2ccccc2)c1	12µM*	?	21*	54*	4.1µM*	9
COCCCNC(=S)N1CCN(c2nc(-c3ccc(F)cc3)cs2)CC1	?	10µM*	9	nt	?	-85*
Cc1cccc(OCCCC(=O)Nc2nccs2)c1	?	?	1	-9	nt	29
COc1ccc(OC)c(C(=O)NC(CC(N)=O)c2ccc(N3CCCCCC3)c([N+](=O)[O-])c2)c1 (stereo not given)	-3%	-3%	2	-6	?	-24
Cn1nc(C(C)(C)C)cc1N1C(=O)CCC1(C)C(=O)NC1CCCCC1 (stereo not given)	nt	nt	nt	nt	nt	13
COc1ccc(C(C#N)(CCC#N)CCC#N)cc1OC	16%	6%	-5	-1	nt	64
c1ccc(CN2CCC(N3CCN(Cc4ccc5c(c4)OCO5)CC3)CC2)cc1	15µM*	?	-3	-6	?	?
CC(C)OC(=O)/C(C#N)=C/c1ccc(-c2ccc(Cl)c(Cl)c2)o1	nt	nt	nt	nt	nt	23
O=C(NCCc1c[nH]c2ccccc12)c1ccc(Cl)cc1	68%	?	48*	127*	?	43
CC1=NN(C(=O)CCc2ccccc2)C(O)(c2ccncc2)C1 (stereo not given)	-2%	8%	5	-3	-11%	-7
O=C(c1cccc(-c2cccc3nccn23)c1)N1CCOCC1	nt	nt	nt	nt	nt	135
Cc1ccccc1-c1nc(P(=O)(c2ccccc2)c2ccccc2)c(N2CCOCC2)o1	15µM*	-16%	-1	-9	?	57
CCOc1ccc(-c2cc3c(=O)n(CC(=O)NCc4ccc(Cl)cc4)ccn3n2)cc1	nt	nt	nt	nt	nt	25
CCN1CCCC1CNC(=O)CS(=O)(=O)Cc1nc(-c2ccccc2C)oc1C (stereo not given)	12µM*	?	-4	8	-16%	21
Cc1cccc(OCC(=O)N2CCc3ccccc3C2)c1C	nt	nt	nt	nt	nt	-4
S=C(NC1CCCCC1)NN(c1ccccc1)c1ccccc1	12µM*	?	13	13	2.9µM*	?
CN(CC(=O)Nc1cccc(F)c1)C(=O)CSc1nc2ccccc2s1	-1%	?	nt	nt	19%	23
SMILES	Pf growth 48h	HCV inhibitor	CHX counter	Shiga toxin inh	Pf growth 96h	HCMV inh
O=C(CSc1ccc(-c2cccnc2)nn1)Nc1ccccc1	4%	?	6	8	12µM*	-33
CNCCc1ccc(O)c(O)c1	nt	-11%	nt	nt	nt	53
CCOc1c(Cl)cc(CNc2nnnn2C)cc1OC	5.9µM*	17%	1	-9	0%	-2
CCCn1c(N)c(N(CCOC)C(=O)c2cc3ccccc3cc2OC)c(=O)[nH]c1=O	-15%	13%	nt	nt	-10%	-15
O=C(/C=C/c1ccccc1Cl)NCCCn1ccnc1	-12%	14%	-3	-3	277%	18
Cc1ccc(NC(=O)Cn2cc(C(=O)c3ccco3)c3ccccc32)c(C)c1	nt	nt	nt	nt	nt	-73*
CC(NC(=S)NC1CCCCC1)c1ccccc1 (stereo not given)	?	?	2	nt	38%	?
Cc1ccc(O)c(NC(=S)NC(=O)CC(C)C)c1	91%	-11%	59*	61*	81%	42
Cc1ccc(Cl)cc1N1CCN(C(=O)c2cnn(-c3ccc(Cl)cc3)c2C2CCNCC2)CC1	nt	nt	nt	nt	nt	-101*
Cc1cc2c(cc1C)-n1nnnc1C(N1CCCC1)C(=O)N2 (stereo not given)	nt	nt	nt	nt	nt	-17
Cn1c(SCc2cccc([N+](=O)[O-])c2)nc2c(c1=O)SCC2	?	?	-4	-4	3.7µM*	-72*
O=S(=O)(c1cccc2cccnc12)N1CCN(c2ccc(F)cc2)CC1	-7%	2%	-2	-6	15µM*	-22
CC(C)[C@@H](C)/C=C/[C@@H](C)[C@H]1CC[C@@H]2[C@]1(C)CCC1[C@]23C=C[C@]2(C[C@@H](O)CC[C@]12C)N(C(=O)Cc1ccccc1)O3 (stereo not given in full)	nt	nt	nt	nt	nt	28
COc1ccccc1CNC(=O)c1cn(C)c2ccc(S(=O)(=O)N(C)C3CCCCC3)cc2c1=O	nt	nt	nt	nt	nt	-5
CCCC(=O)Nc1cccc(-c2nc3ncccc3o2)c1	nt	nt	nt	nt	nt	40
CC1CCN(C(=O)COC(=O)c2ccc(Br)o2)CC1	nt	-9%	67*	94*	2%	-2
O=C(C=C1NCCN1)c1ccccc1	nt	5%	nt	nt	nt	64
O=C(O)c1cccc(NS(=O)(=O)c2ccc(-c3ccc(S(=O)(=O)Nc4cccc(C(=O)O)c4)cc3)cc2)c1	26%	27%	-1	-1	5%	-72*
COc1ccc(-c2csc(NC(=O)CN3C(=O)C4CC=CCC4C3=O)n2)cc1OC (stereo not given)	nt	?	nt	nt	nt	-111*
O=C(NCCCN1CCOCC1)c1cc(-c2ccc(O)cc2)on1	2%	29%	2	19	-22%	32
Cc1cc(C)c(Cn2cnc3ccccc32)c(C)c1	?	?	4	18	9%	-28
CC(C)CC1NC(=O)N(CC(=O)c2ccc3c(c2)OCCO3)C1=O (stereo not given)	99%	-22%	34*	135*	132%	96
